Screening results (PubChem BioAssay)
Hits are enriched below; roughly 1.1% of the tested compounds scored in any of these assays.
AmpC inh detg – AmpC beta-lactamase inhibition with detergent present. AID 485294. Potency, µM (doses to about 114 µM), usual class: inhibitors. AmpC hydrolysis of nitrocefin, absorbance 480 nm, 0.01% Triton. 370,000 tested, 0.041% active; note: nearly all actives have a fitted effect of over 25% in size
Target sequence (P00811 whole entry, looked up): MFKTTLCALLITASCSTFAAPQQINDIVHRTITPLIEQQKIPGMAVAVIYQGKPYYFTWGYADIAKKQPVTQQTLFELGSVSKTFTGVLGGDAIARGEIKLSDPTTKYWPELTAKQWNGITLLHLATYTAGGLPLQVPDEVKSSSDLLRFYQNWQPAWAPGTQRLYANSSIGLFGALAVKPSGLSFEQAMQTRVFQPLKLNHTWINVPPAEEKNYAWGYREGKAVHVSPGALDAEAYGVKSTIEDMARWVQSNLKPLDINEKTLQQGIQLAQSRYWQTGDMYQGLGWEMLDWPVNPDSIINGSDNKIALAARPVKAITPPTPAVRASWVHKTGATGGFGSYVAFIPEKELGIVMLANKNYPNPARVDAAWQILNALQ
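AmpC (5.3 nM in the dispensed reagent) in 20 mM phosphate pH 7.0 with 0.01% (detergent screen) or 0.0001% Triton X-100 was preincubated with compounds for 15 min at room temperature. Nitrocefin was then added from an 800 uM solution, and hydrolysis was followed at 480 nm.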
Vaccinia mCherry – vaccinia inhibition (mCherry reporter). Vaccinia virus mCherry reporter infection, fluorescence. Potency, µM (doses to about 36.5 µM), usual class: inhibitors. 310,000 tested, 0.63% active; calls by dose curve; tested in A549 cells; note: nearly all actives have a fitted effect of over 35% in size
Vaccinia Venus – inhibitors of vaccinia virus (Venus reporter); Vaccinia virus Venus reporter expression, fluorescence; Potency, µM (top dose mostly 36.5 µM), actives largely listed as inhibitors; 330,000 tested, 0.46% active; calls by dose curve; tested in A549 cells; note: nearly all actives have a fitted effect of over 30% in size
AmpC inh no detg – inhibitors of E. coli AmpC beta-lactamase without detergent; P00811; AmpC nitrocefin hydrolysis, absorbance 480 nm, 0.0001% Triton; Potency, µM (highest dose often 57.1 µM), hits mostly inhibitors; 330,000 tested, 0.52% active; AID 485341; note: nearly all actives have a fitted effect of over 20% in size
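20 mM phosphate pH 7.0 + 0.01% (detergent screen) or 0.0001% Triton X-100; 5.3 nM AmpC reagent; cpd preinc 15 min RT; nitrocefin (800 uM stock) to start; A480 q20 s × 4 min; Activity was normalised to no-enzyme and no-compound control wells.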
Of the large screens only hits and unclear results are named; the others gave an inactive call; ! = not active in a repeat. Unless noted, calls come from the whole dose curve; as a rule, active = well fitted curve in the direction sought with a large enough effect; inconclusive = small, poorly fitted or top-dose-only effect, or another doubt; inactive = no such curve, though single readings can be large; an effect the other way counts as inactive or inconclusive.

CCOc1ccc(C2CC(c3cccc(OC)c3)n3nc(N)nc3N2)cc1 (stereo unspecified)	AmpC inh detg inconclusive, AmpC inh no detg 4.47µM
CC1=C(C(=O)NC2CCCC(C)C2C)C2(CCCCC2)OC1=O (stereo unspecified)	AmpC inh no detg 35.5µM
CCOc1ccc(N2C(=O)S/C(=C\c3ccc(O)c(OCC)c3)C2=O)cc1	none (no result: Vaccinia mCherry, Vaccinia Venus)
COc1ccc(NS(=O)(=O)c2ccc3nc(COc4ccc5ccccc5c4)[nH]c3c2)cc1	Vaccinia mCherry inconclusive, Vaccinia Venus 28.2µM
O=C(COc1ccccc1C(=O)Nc1ccccc1)Nc1ccccc1F	none (no result: AmpC inh detg, AmpC inh no detg)
COc1cc(/C=C/C(=O)OCC(=O)NC(=O)NC23CC4CC(CC(C4)C2)C3)ccc1OCC#N	Vaccinia Venus inconclusive, AmpC inh no detg 8.91µM
O/N=C(/C[n+]1csc2ccccc21)c1ccccc1	none (no result: AmpC inh detg, AmpC inh no detg)
CC(C)(C)c1nnc(N/N=C/c2cc(Br)ccc2O)n(N)c1=O	Vaccinia mCherry 2.51µM, Vaccinia Venus inconclusive
O=C(Nc1ccc(Cl)cc1)Nc1nnc(-c2ccncc2)s1	none
Cc1cccc2c(N3CCCC3)nc(CNS(=O)(=O)c3ccccc3Cl)nc12	none (no result: AmpC inh detg, AmpC inh no detg)
CCCC(=O)NC(c1ccc(C(C)C)cc1)c1ccc2cccnc2c1O (stereo unspecified)	AmpC inh detg inconclusive, Vaccinia mCherry inconclusive
O=C1NC(=Nc2ccc(O)cc2)S/C1=C/c1ccco1	Vaccinia mCherry inconclusive, Vaccinia Venus inconclusive, AmpC inh no detg 10µM
Nc1ccc2c(c1)C(=O)c1ccccc1-2	Vaccinia mCherry inconclusive (no result: AmpC inh detg, AmpC inh no detg)
CCOc1ccc(C(=O)C(CN2CCOCC2)c2ccccc2)cc1 (stereo unspecified)	AmpC inh detg inconclusive, Vaccinia mCherry 10µM, Vaccinia Venus inconclusive
CCCC1(CCC)C(=O)NC(=Nc2ccccc2)NC1=O	none
CC(C)(C)c1cc(CCC(=O)NCC2CCCO2)cc(C(C)(C)C)c1O (stereo unspecified)	Vaccinia mCherry 3.98µM
COc1cccc(C2CC(c3ccccc3C)n3nc(N)nc3N2)c1 (stereo unspecified)	AmpC inh detg inconclusive, AmpC inh no detg 2.82µM
N#Cc1ccc2c(c1)C[C@]1(CCCCN3C(=O)c4ccccc4C3=O)Oc3c(c(=O)oc4ccc(F)cc34)C2O1	none (no result: Vaccinia mCherry, Vaccinia Venus)
Cc1nc(-n2ncc(C#N)c2N)c2c3c(sc2n1)CCC3	AmpC inh detg inconclusive (no result: Vaccinia mCherry, Vaccinia Venus)
O=C(NCc1cccnc1)[C@@H]1CC=C[C@@H]2CCN(C3CCCCC3)C(=O)[C@@H]21	none (no result: AmpC inh detg, AmpC inh no detg)
COc1ccc(/C=C(\C#N)C(=O)OCC(=O)NCc2ccccc2OC)cc1	AmpC inh detg inconclusive, AmpC inh no detg 32µM
CN(Cc1ccccc1)C(=O)c1ccc(NC(=O)Cc2ccc(NC(=O)C3CCCN(C(=O)C4CCC4)C3)cc2)cc1 (stereo unspecified)	none (no result: AmpC inh detg, AmpC inh no detg)
Cc1cc(NC(c2ccc(Cl)cc2)c2ccc3cccnc3c2O)no1 (stereo unspecified)	Vaccinia Venus inconclusive, AmpC inh no detg 4.47µM (no result: Vaccinia mCherry)
Oc1ccc(/C=N/N(c2ccccc2)c2ccccc2)c(O)c1O	AmpC inh no detg 28µM (no result: Vaccinia mCherry, Vaccinia Venus)
COc1ccc(/C=C(\C#N)C(=O)OCC(=O)NCc2ccccc2Cl)cc1	none
CCN1C(=O)C(CC(=O)Nc2ccc(OC)cc2)N(CCCN2CCN(c3ccc(OC)cc3)CC2)C1=S (stereo unspecified)	AmpC inh detg inconclusive, Vaccinia mCherry 10µM, Vaccinia Venus inconclusive
CCOc1cc(/C=C2\SC(=O)N(c3ccc(O)cc3)C2=O)ccc1O	AmpC inh no detg 10µM (no result: Vaccinia mCherry, Vaccinia Venus)
Cc1ccc(C2C3=C(CCCC3=O)N=C3c4ccccc4C(=O)C32)cc1 (stereo unspecified)	AmpC inh no detg 17.8µM
COc1ccccc1/C=C/C(=O)c1c2c(c(C)[nH]c1=O)CCCC2	Vaccinia mCherry inconclusive, Vaccinia Venus 11.2µM
C[N+]1(CC(=O)c2ccc3c(c2)CCCC3)CCOCC1	none (no result: AmpC inh detg, AmpC inh no detg)
Cc1cnc(-n2ncc(C(=O)NCCc3ccccn3)c2C)nc1-c1ccc(F)cc1	none (no result: AmpC inh detg, AmpC inh no detg)
CC(C)(C)C(=O)Nc1sc2c(c1C#N)CCC2	none
O=[N+]([O-])c1cc(Cl)cc(/C=N\Nc2ccccn2)c1O	AmpC inh detg inconclusive, Vaccinia mCherry 2.2µM, Vaccinia Venus inconclusive
N#CC1CC(c2ccccc2)Nc2cc(Cl)ccc2N1 (stereo unspecified)	AmpC inh detg inconclusive, Vaccinia Venus inconclusive, AmpC inh no detg 11.2µM
CN1CCN(Cc2nc3ccccc3c(=O)n2Cc2nc(-c3ccc([N+](=O)[O-])cc3)cs2)CC1	Vaccinia mCherry 10µM, Vaccinia Venus 10µM
O=C1c2ccccc2C(=O)N1CCCC[C@]12Cc3ccccc3C(O1)c1c(c3ccccc3oc1=O)O2	AmpC inh detg inconclusive, AmpC inh no detg 2.82µM (no result: Vaccinia mCherry, Vaccinia Venus)
